From PubChem BioAssay (NCATS)
A number with no mark means an inactive call. Activity calls are given as the source filed them. Calls come from the whole dose curve; as a rule, active = well fitted curve in the direction sought with a large enough effect; inactive = no such curve, though single readings can be large or run the other way.

Biological target: Alpha-galactosidase (Coffea arabica) (UniProt Q42656)
Assay: Counterscreen for Glucocerebrosidase Inhibitors: qHTS Assay for Coffee Bean alpha-Galactosidase at pH 5.9 (AID 998);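 note: plate controls were uninhibited enzyme for no effect and no-enzyme basal signal for full effect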
Conditions: coffee bean alpha-galactosidase enzyme assay; series mostly up to 76.9 µM; activity, negative = inhibition: at the top concentration
Excerpt: NIH Chemical Genomics Center [NCGC]
NIH Molecular Libraries Screening Centers Network [MLSCN]
PI Name: Zheng, Wei [NIH]
Alpha-galactosidase is a homodimeric glycoprotein that hydrolyzes the terminal alpha-galactosyl moieties from glycolipids and glycoproteins. Deficiency of this enzyme results in Fabry Disease with progressive accumulation of globotriaosylceramide and other glycosphingolipids in vascular endothelial cells that causes renal failure, myocardial infarction and stroke, and premature death in patients. It has reported that the improper folding and trafficking of alpha-galactosidase resulted from the genetic mutations may account for a significant numbers of Fabry patients. […] We optimized this coffee bean alpha-galactosidase assay in 1536-well plate format as a counter-screen assay for identifying the selective small molecule inhibitors of other lysosomal enzymes.
NCGC Assay Protocol Summary:
This is a fluorogenic enzyme assay with 4-Methylumbelliferyl alpha-D-galactopyranoside as the substrate and green coffee bean […] (from Sigma-Aldrich) as the enzyme preparation. Upon the hydrolysis of this fluorogenic substrate, the resulting product, […]. 4-Methyllumbelliferone, can be excited at 365 nm and emits at 440 nm which can be detected by a standard fluorescence plate reader. Data were normalized to the controls for basal activity (without enzyme) and 100% activity (with enzyme). In the AC50 values were determined from concentration-response data modeled with the standard Hill equation.
Assay buffer: 50 mM citric acid, 0.005% Tween-20, pH 5.9. (pH 5.9 is an optimal condition for this enzyme assay.)
1536-well assay protocol for the coffee bean alpha-galactosidase:
(1) Add 2 ul/well of enzyme (2 nM final)
(2) Add 23 nL compounds in DMSO solution. The final titration was 0.7 nM to 77 uM.
(3) Add 1 ul of substrate (80 uM final)
(4) Incubate at room temperature for 20 min.
(5) Add 2 ul stop solution (1M NaOH and 1M Glycine mixture, pH 10)
(6) Detect the assay plate in a ViewLux plate reader (PerkinElmer) with Ex=365 nm and Em=440nm.
Keywords: Alpha-galactosidase, Fabry Disease, pharmacological chaperone, chaperone therapy, high throughput screening, alpha-galactosidase inhibitor, MLSMR, MLSCN, NIH Roadmap, qHTS and NCGC

Sequence of Alpha-galactosidase (Coffea arabica) (Q42656 whole entry, looked up): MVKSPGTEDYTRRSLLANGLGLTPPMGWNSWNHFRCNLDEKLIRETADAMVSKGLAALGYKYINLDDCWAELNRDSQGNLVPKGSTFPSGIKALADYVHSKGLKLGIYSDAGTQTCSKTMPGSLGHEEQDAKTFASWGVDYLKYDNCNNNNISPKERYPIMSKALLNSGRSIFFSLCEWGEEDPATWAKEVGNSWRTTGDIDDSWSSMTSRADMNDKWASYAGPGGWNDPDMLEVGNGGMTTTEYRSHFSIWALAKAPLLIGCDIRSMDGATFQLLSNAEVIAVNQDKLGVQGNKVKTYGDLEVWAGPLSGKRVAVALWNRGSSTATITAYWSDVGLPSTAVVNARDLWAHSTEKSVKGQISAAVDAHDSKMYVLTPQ

SMILES | activity, negative = inhibition [%] | outcome
C[C@@H]1O[C@H]1P(=O)(O)O | 3.93 | 
C[C@@H](Cc1ccc(O)cc1)NC[C@@H](O)c1cc(O)cc(O)c1 | 3.41 | 
Oc1ccc2c3c1O[C@@H]1c4[nH]c5c(c4C[C@@]4(O)[C@@H](C2)N(CC2CC2)CC[C@]314)C[C@]1(O)[C@@H]2Cc3ccc(O)c4c3[C@@]1(CCN2CC1CC1)[C@H]5O4 | -5.21 | 
O=C(O)[C@H]1CCN1 | -1.43 | 
C[Se]C[C@@H](N)C(=O)O | -2.12 | 
COc1cc(C[C@H](C)N)c(OC)cc1I |  | inactive
N[C@H](Cn1ccc(=O)[nH]c1=O)C(=O)O | 2.85 | 
O=C(O)[C@H]1[C@H](C(=O)O)[C@H]2CC[C@@H]1O2 | 0.133 | 
C[N+]1(C)C2CC(OC(=O)C(CO)c3ccccc3)CC1[C@@H]1O[C@H]21 (some centres undefined) |  | inactive
C[C@@]12CC[C@H]3[C@@H](CC[C@@H]4C[C@H](O)CC[C@]43C)[C@H]1CC[C@H]2O | -1.26 | 
NC(=O)CN1C[C@@H](O)CC1=O | 3.37 | 
CC(=O)[C@@H]1CC[C@H]2[C@H]3CC[C@H]4C[C@@H](O)CC[C@]4(C)[C@@H]3CC[C@]12C | -3.44 | 
COc1cc([C@@H](O)CN)ccc1O | 1.61 | 
CCn1cnc2c(Nc3cccc(Cl)c3)nc(N[C@@H]3CCCC[C@H]3N)nc21 | -3.47 | 
CCNC(=O)[C@@H]1O[C@@H](n2cnc3c(N)ncnc32)[C@@H](O)[C@H]1O | 0.91 | 
C[C@@]12CC[C@H]3[C@@H](CCC4=C(O)C(=O)CC[C@]43C)[C@H]1CCC2=O | 2.3 | 
C#CCN[C@@H](C)Cc1ccccc1 | -0.251 | 
C[C@]12CC[C@H](O)CC1=CC[C@@H]1[C@H]2CC[C@]2(C)C(=O)CC[C@H]12 | 4.14 | 
CCCN1CC[C@@H]2c3cc(O)ccc3CC[C@H]21 | 0.0396 | 
CO[C@@H]1CC=C2CCN3CCC4=C(CC(=O)OC4)[C@]23C1 | 4.29 | 

SMILES | activity, negative = inhibition [%] | outcome
C=CCN1CC[C@]23c4c5ccc(O)c4O[C@@H]2/C(=N/NC(=O)c2ccccc2)CC[C@@]3(O)[C@H]1C5 | -1.85 | 
C[N+]1(C)CCc2cc3c(cc2[C@@H]1[C@@H]1OC(=O)c2c1ccc1c2OCO1)OCO3 | -2.04 | 
CCN(CC)c1ncnc2c1ncn2[C@@H]1O[C@@H](COP(=O)(O)OP(=O)(O)C(Br)(Br)P(=O)(O)O)[C@H](O)[C@@H]1O | 3.14 | 
C[C@@H]1Cc2cc3c(cc2C(c2ccc(N)cc2)=NN1)OCO3 | -2.78 | 
CN1C[C@@H](CS(=O)(=O)N(C)C)C[C@H]2c3cccc4c3c(cn4C)C[C@@H]21 | -0.0925 | 
C[C@]12CC[C@H](O)C[C@@H]1CC[C@H]1[C@H]2CC[C@]2(C)[C@H](C(=O)CO)CC[C@@H]12 | -0.31 | 
COC(=O)[C@H](N)CCCN=C(N)N[N+](=O)[O-] | 2.65 | 
N[C@H](Cc1ccc(N(CCCl)CCCl)cc1)C(=O)O | -2.35 | 
N[C@H](CCl)C(=O)O | 1.48 | 
COc1ccc2c(c1)[C@]13CCCC[C@@H]1[C@H](C2)NCC3 | -0.639 | 
CC(=O)OCC1=C(C(=O)[O-])N2C(=O)[C@@H](NC(=O)CCC[C@@H](N)C(=O)[O-])[C@@H]2SC1.[Zn+2] | 0.493 | 
CC(C)N[C@@H](C)Cc1ccc(I)cc1 | 0.356 | 
C[C@@]12CC[C@H]3[C@@H](CC=C4C[C@H](OS(=O)(=O)O)CC[C@]43C)[C@H]1CCC2=O | -1.83 | 
NC[C@H](O)c1cc(O)c(O)cc1F | 0.552 | 
CC(=O)c1c(O)c(C)c(O)c(Cc2c(O)c3c(c(C(=O)/C=C\c4ccccc4)c2O)OC(C)(C)C=C3)c1O | -2.23 | 
COc1ccc2c(c1O)-c1cccc3c1[C@H](C2)N(C)CC3 | -1.25 | 
CC(C)C[C@H](NP(=O)(O)O[C@@H]1O[C@@H](C)[C@@H](O)[C@@H](O)[C@H]1O)C(=O)N[C@@H](Cc1c[nH]c2ccccc12)C(=O)O | -0.0248 | 
COc1ccc2c3c1O[C@@H]1C(=O)CC[C@@]4(O)[C@@H](C2)N(CC2CC2)CC[C@]314 | -3.24 | 
Nc1ncnc2c1ncn2[C@@H]1O[C@@H](COP(=O)(O)CP(=O)(O)OP(=O)(O)O)[C@H](O)[C@@H]1O | 2.37 | 
